Assay results as given in publication PMC5540273 (PLoS ONE, 2017).

Key:
Details in all cases: concentration: 1 μM, replicates: in singlicate; n = 1
[1] = system: EPHB4
[2] = system: EPHB6
[3] = system: ERBB2
[4] = system: ERBB3
[5] = system: ERBB4
[6] = system: T1, ERK1
T1 construct: gene MAPK3

[7] = system: T2, ERK2
T2 construct: gene MAPK1

[8] = system: T3, ERK3
T3 construct: gene MAPK6

[9] = system: T4, ERK4
T4 construct: gene MAPK4

[10] = system: T5, ERK5
T5 construct: gene MAPK7

[11] = system: T6, ERK8
T6 construct: gene MAPK15

[12] = system: ERN1
[13] = system: T7, FAK
T7 construct: gene PTK2

[14] = system: FER
[15] = system: FES
[16] = system: FGFR1
[17] = system: FGFR2
[18] = system: FGFR3
[19] = system: FGFR4
[20] = system: FGR
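Further: KINOMEscan kinase panel screen.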

| SMILES | %Inh [1] | %Inh [2] | %Inh [3] | %Inh [4] | %Inh [5] | %Inh [6] | %Inh [7] | %Inh [8] | %Inh [9] | %Inh [10] | %Inh [11] | %Inh [12] | %Inh [13] | %Inh [14] | %Inh [15] | %Inh [16] | %Inh [17] | %Inh [18] | %Inh [19] | %Inh [20] |
| --- | --- | --- | --- | --- | --- | --- | --- | --- | --- | --- | --- | --- | --- | --- | --- | --- | --- | --- | --- | --- |
| CNc1nc(-c2ccc3c(N)n[nH]c3c2)cc(N2C[C@@H](C(=O)Nc3ccccc3)CC[C@H]2C)n1 [GSK2298859] | 14% | 9% | 12% | 0% | 19% | 0% | 0% | 6% | 0% | 0% | 0% | 2% | 0% | 33% | 0% | 23% | 0% | 16% | 0% | 22% |
| CC(C)c1ccc(O)cc1Nc1ccnc2ccc(C(F)(F)F)cc12 [GW482059] | 0% | 0% | 10% | 0% | 0% | 0% | 0% | 0% | 0% | 0% | 17% | 8% | 0% | 14% | 0% | 10% | 2% | 5% | 57% | 9% |
| Nc1ncnc2occ(-c3ccc4c(c3)CCN4C(=O)Cc3cc(F)ccc3F)c12 [GSK2645446] | 6% | 87% | 30% | 11% | 0% | 0% | 0% | 21% | 0% | 0% | 0% | 0% | 0% | 8% | 0% | 0% | 0% | 17% | 1% | 16% |
| CCn1c(-c2ccccc2)nc2cnccc21 [SB-733416] | 16% | 0% | 0% | 0% | 0% | 0% | 18% | 0% | 0% | 37% | 23% | 0% | 2% | 18% | 0% | 18% | 0% | 0% | 23% | 22% |
| CS(=O)(=O)CCNCc1nc(-c2ccc3ncnc(Nc4ccc5c(cnn5Cc5ccccc5)c4)c3c2)cs1.Cl.Cl [GW569716] | 8% | 21% | 100% | 98% | 92.4% | 4% | 10% | 0% | 0% | 0% | 0% | 0% | 0% | 0% | 0% | 0% | 0% | 0% | 8% | 24% |
| CNCc1ccc2nc(NC(=O)c3ccc(C(C)(C)C)cc3)cn2c1 | 1% | 6% | 17% | 31% | 9% | 1% | 0% | 0% | 0% | 6% | 2% | 9% | 3% | 1% | 1% | 0% | 0% | 6% | 0% | 0% |
| CSc1ccc(-c2nc3n(c2-c2ccncc2)CCC3)cc1 [SKF-105561] | 21% | 15% | 0% | 0% | 3% | 0% | 0% | 0% | 0% | 0% | 1% | 0% | 0% | 0% | 28% | 1% | 0% | 0% | 0% | 25% |
| FC(F)(F)c1ccccc1-c1cc(-c2c[nH]nc2-c2ccccn2)ccn1 [GW679396] | 0% | 100% | 8% | 0% | 0% | 0% | 0% | 11% | 21% | 0% | 0% | 10% | 0% | 15% | 0% | 4% | 0% | 0% | 0% | 12% |
| CNc1nc(-c2ccc3c(N)n[nH]c3c2)cc(N2C[C@@H](C(=O)NC3CCCCC3)OC[C@H]2C)n1 [GSK2375584] | 14% | 0% | 27% | 15% | 24% | 0% | 1% | 0% | 8% | 0% | 0% | 0% | 0% | 34% | 0% | 13% | 27% | 27% | 7% | 17% |
| O=C1NC(=O)C(c2ccc(Cl)cc2)=C1Nc1cccc(Cl)c1 [SB-317651] | 0% | 8% | 14% | 0% | 0% | 0% | 8% | 0% | 0% | 0% | 10% | 3% | 0% | 0% | 0% | 0% | 0% | 4% | 0% | 0% |
| COc1ccc(Nc2nccc(-c3ccc(NC(=O)c4cc5cc(F)ccc5[nH]4)cc3)n2)cc1 [GSK1229496] | 16% | 6% | 38% | 13% | 6% | 0% | 0% | 0% | 0% | 0% | 0% | 0% | 0% | 16% | 15% | 0% | 19% | 9% | 0% | 10% |
| CS(=O)(=O)CCNCc1nc(-c2ccc3ncnc(Nc4ccc(OCc5ccccc5)c(Cl)c4)c3c2)cs1.Cl [GW582764] | 8% | 0% | 100% | 58% | 97.8% | 0% | 0% | 0% | 0% | 0% | 0% | 0% | 0% | 0% | 0% | 0% | 0% | 0% | 0% | 18% |
| O=c1cc(N2CCOCC2)nc2n(Cc3cccc(Cl)c3Cl)c3ccccc3n12 [GSK2299009] | 0% | 33% | 6% | 0% | 10% | 0% | 15% | 26% | 45% | 0% | 0% | 18% | 0% | 49% | 0% | 31% | 4% | 10% | 21% | 17% |
| COC(=O)c1cccc(NC(=O)NC2CCN(c3ccnc(Nc4ccc(F)cc4)n3)C2)c1 (stereo not drawn) [GSK1379725] | 0% | 0% | 16% | 0% | 0% | 0% | 0% | 0% | 0% | 0% | 0% | 0% | 0% | 0% | 0% | 0% | 4% | 4% | 9% | 12% |
| COc1ccc(Nc2nccc(N3CCC(NC(=O)C(C)c4ccc(Cl)cc4)C3)n2)cc1 (stereo not drawn) [GSK1379735] | 7% | 18% | 11% | 9% | 0% | 0% | 0% | 0% | 0% | 0% | 44% | 0% | 0% | 28% | 12% | 8% | 36% | 17% | 3% | 10% |
| Cc1ccc(NC(=O)Nc2ccccc2F)cc1-c1ccc(C(=O)Nc2ccncc2)cc1 [GSK1398477] | 21% | 20% | 8% | 0% | 0% | 8% | 9% | 11% | 20% | 0% | 0% | 13% | 0% | 16% | 11% | 19% | 14% | 23% | 21% | 26% |
| CS(=O)(=O)Cc1ccc(Nc2nccc(-c3c(-c4cccc(NC(=O)C5CCCCC5)c4)nn4ncccc34)n2)cc1 [GSK350559] | 0% | 42% | 25% | 22% | 74% | 2% | 0% | 0% | 3% | 0% | 0% | 33% | 0% | 8% | 0% | 0% | 41% | 16% | 6% | 27% |
| CCCCc1nn2ncccc2c1-c1ccnc(NC2CC2)n1 [GW684374] | 4% | 39% | 21% | 0% | 16% | 0% | 0% | 3% | 27% | 0% | 0% | 0% | 0% | 0% | 0% | 0% | 0% | 5% | 0% | 7% |
| Cn1cncc1C(=O)NC1CCN(c2ccnc(Nc3ccc(F)cc3)n2)C1 (stereo not drawn) [GSK1379717] | 14% | 15% | 0% | 0% | 5% | 0% | 0% | 0% | 0% | 0% | 0% | 0% | 0% | 0% | 0% | 0% | 0% | 7% | 1% | 22% |
| Cn1cnc2c(N)ncnc21 [SKF-97623] | 52% | 0% | 35% | 0% | 39% | 77% | 0% | 0% | 0% | 0% | 12% | 0% | 0% | 0% | 0% | 0% | 0% | 0% | 0% | 51% |
| Cc1ccc(NC(=O)c2ccc(Cl)cc2)cc1-c1ccc(C(=O)Nc2ccncc2)cc1 [GSK1398467] | 30% | 0% | 30% | 0% | 12% | 0% | 0% | 0% | 19% | 0% | 0% | 0% | 0% | 24% | 0% | 0% | 0% | 7% | 18% | 40% |
